These results are taken from PubChem BioAssay (NCATS).

The nature of assay [1]: AP1 Signaling Pathway (AID 357; active = well fitted curve in either direction with a large enough effect, not every such curve was filed as active;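 note: ME-180 reporter cells stimulated with EGF at its EC50 level; % is set by controls: 0 for no effect and ±100 for the full control effect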). The note with it: ME-180 AP-1-bla reporter, EGF-induced, beta-lactamase ratio, 5 h; at 7.69 µM (top of the series) unless noted. A digest of the protocol: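 Beta-lactamase reporter under AP-1 response element, ME-180 background. Stimulus: EC50 EGF. Compound exposure 5 h, 37 °C. Detection: CCF4, 2.5 h RT, 460/530 nm. Values: AC50 from titration.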

The target of assay [2] is Cytochrome P450 1A2 (Homo sapiens) (UniProt P05177). Description: p450-cyp1a2 (AID 410; calls by dose curve; note: potency is the fitted concentration of half-maximal effect;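 for activity change, negative = inhibition: -100% = full effect of reference inhibitor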). The essentials:
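O-Demethylation of luciferin 6' methyl ether by human CYP1A2 is monitored as luciferase luminescence. Substrate sits at Km (100uM); enzyme is 20nM. Values are scaled to 57 uM furafylline as maximal inhibition.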

Assay [3] in a line: NFAT Signaling Pathway (AID 444; active = well fitted curve in either direction with a large enough effect, not every such curve was filed as active;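 note: carbachol stimulus at about its EC50 of 1 µM final; % is set by controls: 0 for no effect and ±100 for the full control effect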). The note with it: Jurkat NFAT-bla M1, carbachol, beta-lactamase ratio, 5 h; at 7.69 µM (top of the series) unless noted. The essentials: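 Jurkat cells with NFAT-driven β-lactamase reporter and co-expressed M1 receptor, stimulated with carbachol (final 1 uM, ~EC50), compound titration, 5 h at 37 °C. CCF4 loaded 1 h at RT; 460/530 nm ratio gave %activity and AC50.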

Assay [4] can be described thus: Stat Signaling Pathway (AID 446; active = well fitted curve in either direction with a large enough effect, not every such curve was filed as active;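 note: ME-180 cervical cancer cells given 40 pM IL-6 alongside compound; SIE-controlled beta-lactamase reporter measured as 460/530 nm FRET emission ratio; % is set by controls: 0 for no effect and ±100 for the full control effect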). The note with it: ME-180 SIE beta-lactamase reporter, IL-6 stimulated, 5 h; at 7.69 µM (top of the series) unless noted. A digest of the protocol: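 Emission at 460 and 530 nm (excitation 405 nm) reports SIE-controlled beta-lactamase in ME-180 cells. Cells received compound with 40 pM IL-6 for 5 hrs at 37 C; data scaled between 300 pM IL-6 and 125 nM JAK-inhibitor controls.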

The target of assay [5] is Glucocorticoid receptor (Homo sapiens) (UniProt P04150). Briefly: GR-GFP Redistribution (AID 450;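 active = compounds whose dose series gives a full or clear partial fitted curve of increased nuclear translocation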; note: potency is the fitted concentration of half-maximal effect). The following applies: U2OS GR-GFP nuclear translocation, laser cytometry, 2 h.
Sequence of Glucocorticoid receptor (Homo sapiens) (P04150 whole entry, looked up): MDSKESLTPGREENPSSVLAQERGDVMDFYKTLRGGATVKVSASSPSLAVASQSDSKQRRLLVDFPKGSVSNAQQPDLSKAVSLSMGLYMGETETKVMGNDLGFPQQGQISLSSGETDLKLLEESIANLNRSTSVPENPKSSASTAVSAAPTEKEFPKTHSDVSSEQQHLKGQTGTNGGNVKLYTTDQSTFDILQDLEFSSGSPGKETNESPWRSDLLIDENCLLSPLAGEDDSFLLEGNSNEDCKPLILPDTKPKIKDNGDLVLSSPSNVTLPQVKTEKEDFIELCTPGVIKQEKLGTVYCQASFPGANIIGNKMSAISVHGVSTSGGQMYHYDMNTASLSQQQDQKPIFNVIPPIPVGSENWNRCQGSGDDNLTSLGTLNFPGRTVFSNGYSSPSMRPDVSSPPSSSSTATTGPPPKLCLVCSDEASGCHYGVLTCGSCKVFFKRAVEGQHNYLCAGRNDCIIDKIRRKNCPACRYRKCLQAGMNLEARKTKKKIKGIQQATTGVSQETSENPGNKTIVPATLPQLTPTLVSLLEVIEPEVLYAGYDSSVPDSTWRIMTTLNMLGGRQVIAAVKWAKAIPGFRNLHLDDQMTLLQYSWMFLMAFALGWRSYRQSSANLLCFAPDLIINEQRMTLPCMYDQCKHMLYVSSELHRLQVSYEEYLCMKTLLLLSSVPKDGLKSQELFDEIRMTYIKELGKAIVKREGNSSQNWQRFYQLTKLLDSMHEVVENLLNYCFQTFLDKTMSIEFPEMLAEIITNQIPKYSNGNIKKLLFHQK
For assay [6] the target is unchanged. Description: GR-EFC Redistribution (AID 451; calls by dose curve; note: potency is the fitted concentration of half-maximal effect). The following applies: CHO-K1 GR-EFC translocation, beta-gal luminescence, 2 h. A digest of the protocol:
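CHO-K1 cells expressing nuclear EA and GR-ED fragments of b-gal; compounds titrated up to 46 uM final, 2 h at 37 C. GR nuclear translocation read as complemented b-gal luminescence after 1 h RT detection.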

In assay [7] the target is Mitogen-activated protein kinase 10 (Mus musculus) (UniProt Q61831). Briefly: JNK3 AlphaScreen Assay (AID 530; active = well fitted curve in either direction with a large enough effect, not every such curve was filed as active;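 note: kinase came from lysate of stimulated human HepG2 cells; signal reports phosphorylation of biotinylated GST-cJun 1-79 at Ser73 with 10 µM ATP; % is set by controls: 0 for no effect and ±100 for the full control effect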). The essentials: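 Activity was read by AlphaScreen after JNK3-containing HepG2 lysate (cytokine pre-activated) phosphorylated biotinylated GST-cJun with 10 uM ATP at room temperature. Phospho-Ser73 cJun antibody with Protein-A acceptor beads provided detection.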
In general terms: Bead proximity is the source of the signal in Alpha formats.

Assay [8] addresses 3',5'-cyclic-AMP phosphodiesterase 4B (Homo sapiens) (UniProt Q07343). Description: qHTS Assay for Inhibitors of PDE-IV (AID 607; active = well fitted activation curve with a large enough effect in the main read-out, with a control signal flat, not every such curve was filed as active; note: % of control where 0% means no effect). The essentials: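 The readout is membrane depolarisation from a cAMP-sensing CNG channel, detected with a potential dye at ex 535/em 590. Cells were HEK293-derived (endogenous PDE-IV) at 1000 cells/well, titrated up to 22.9 uM final.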
(In general: In qHTS, concentration-response curves come from the screen itself.)

Assay [9] deals with Guanine nucleotide-binding protein G(i) subunit alpha-1 (Homo sapiens) (UniProt P63096). Description: qHTS Assay for Inhibitors of RGS12 GoLoco Motif Activity (Green Fluorophore) (AID 879).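 Note: 0% = labeled peptide with Gαi1 and full inhibition = labeled peptide alone without protein; negative values mean loss of peptide binding seen as reduced polarization.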 A digest of the protocol: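 A drop in FITC polarization marked displacement of the FITC-tagged RGS12 GoLoco peptide (10 nM) from Gαi1 (50 nM). Compounds were incubated 10 min at room temperature in Tris pH 7.5 buffer containing 150 mM NaCl, 0.1 mM GDP and 0.05% NP40; unlabeled peptide titration served as control.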
Sequence of Guanine nucleotide-binding protein G(i) subunit alpha-1 (Homo sapiens) (P63096 whole entry, looked up): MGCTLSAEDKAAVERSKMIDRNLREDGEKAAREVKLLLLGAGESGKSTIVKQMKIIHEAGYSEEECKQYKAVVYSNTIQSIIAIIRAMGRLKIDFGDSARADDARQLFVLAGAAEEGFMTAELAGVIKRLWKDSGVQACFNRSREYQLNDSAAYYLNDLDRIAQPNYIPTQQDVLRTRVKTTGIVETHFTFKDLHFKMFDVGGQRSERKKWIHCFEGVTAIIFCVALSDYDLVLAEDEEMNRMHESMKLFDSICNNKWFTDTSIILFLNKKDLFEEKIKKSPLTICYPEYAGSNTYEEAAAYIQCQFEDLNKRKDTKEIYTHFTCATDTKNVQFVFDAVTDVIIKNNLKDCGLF

Assay [10] has as its target Cytochrome P450 2D6 (Homo sapiens) (UniProt P10635). Briefly: qHTS Assay for Inhibitors and Substrates of Cytochrome P450 2D6 (AID 891). Note: nearly all actives have a fitted effect of over 60% in size. Note: potency is the fitted concentration of half-maximal effect. The essentials: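 Luminescent read-out of luciferin formed by 5 nM human CYP2D6 demethylating 30 uM Luciferin-ME EGE (Km level) over 60 min at room temperature after NADPH regeneration addition. Data normalized to full inhibition by 1.43 uM quinidine.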

In assay [11] the target is Muscarinic acetylcholine receptor M1 (Rattus norvegicus) (UniProt P08482). Briefly: qHTS Assay for Antagonists of Acetylcholine Muscarinic M1 Receptor: Measurement of IP-One Response (AID 944). Note: nearly all actives have a fitted effect of over 75% in size. A digest of the protocol: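 Antagonist mode with rat M1 receptor transfected into CHO cells. Compound is added first for 10 min, carbachol at its EC80 follows for 30 min, and lysis reagents then allow TR-FRET detection of accumulated IP1.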
Sequence of Muscarinic acetylcholine receptor M1 (Rattus norvegicus) (P08482 whole entry, looked up): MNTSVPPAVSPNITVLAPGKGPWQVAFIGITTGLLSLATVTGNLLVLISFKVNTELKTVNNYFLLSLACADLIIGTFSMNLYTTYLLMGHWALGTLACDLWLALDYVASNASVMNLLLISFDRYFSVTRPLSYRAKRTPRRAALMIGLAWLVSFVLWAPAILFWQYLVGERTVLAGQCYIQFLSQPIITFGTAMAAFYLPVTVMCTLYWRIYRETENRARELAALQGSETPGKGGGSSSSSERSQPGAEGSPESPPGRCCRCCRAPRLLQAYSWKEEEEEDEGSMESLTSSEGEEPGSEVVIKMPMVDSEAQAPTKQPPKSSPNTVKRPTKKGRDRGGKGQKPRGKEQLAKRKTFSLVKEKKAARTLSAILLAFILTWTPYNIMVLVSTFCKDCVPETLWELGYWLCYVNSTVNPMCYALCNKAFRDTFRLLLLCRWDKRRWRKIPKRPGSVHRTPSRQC

The target in assay [12] is Pyruvate kinase (Leishmania mexicana) (UniProt Q27686). Briefly: qHTS Validation Assay for Inhibitors of Leishmania Mexicana Pyruvate Kinase (AID 945).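 Note: 0% = DMSO only neutral control wells.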 A digest of the protocol:
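Substrate mix (0.5 mM PEP, 0.1 mM ADP, 7 mM MgCl2, 50 mM KCl, pH 7.2 imidazole) received compound by pin tool, then 0.2 nM LmPYK E451W. After 1 h at room temperature, PKLight was added and luminescence measured.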

Assay [13] concerns the target Pyruvate kinase PKM (Homo sapiens) (UniProt P14618). Description: qHTS Assay for Activators of Human Muscle Pyruvate Kinase (AID 954; active = well fitted curve in the direction sought with a large enough effect, not every such curve was filed as active;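 note: 0% = uninhibited enzyme and -100% = no enzyme or full thiadiazolimine inhibition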). The essentials: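 PKM2, human, >95% pure, 0.1 nM; PEP 0.5 mM (Km), ADP 0.1 mM; 50 mM imidazole pH 7.2, 50 mM KCl, 0.01% Tween 20, 0.05% BSA; 1 h RT; luciferase luminescence readout.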
For assay [14], the target named is Alpha-galactosidase A (Homo sapiens) (UniProt P06280). Briefly: Counterscreen for Glucocerebrosidase Inhibitors: qHTS Assay for Human alpha-Galactosidase at pH 4.5 (AID 992). Note: 0% is about no effect. The essentials:
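Fluorogenic 4-MU alpha-D-galactoside (80 uM) hydrolysis, 2 nM enzyme, pH 4.5 citrate buffer + 0.005% Tween-20; 20 min RT; NaOH/glycine pH 10 stop; Ex365/Em440. Compounds titrated 0.7 nM–77 uM; Hill-equation AC50.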
(A counterscreen serves to expose hits that act by an unwanted route or on another target.)

The target of assay [15] is alpha-glucosidase (Oryza sativa, rice) (UniProt Q653V4). Description: Counterscreen for Glucocerebrosidase Inhibitors: qHTS Assay for Rice alpha-Glucosidase at pH 5.0 (AID 997).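 Note: 0% = full activity with enzyme and -100% = basal without enzyme.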 A digest of the protocol: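 Endpoint fluorogenic assay at pH 5.0: compounds (0.7 nM to 77 uM) titrated against 4 nM rice enzyme and 400 uM 4-MU-alpha-glucoside for 20 min at room temperature; NaOH/glycine stop, read ex 365/em 440 nm, Hill-fitted AC50.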

Assay [16] has as its target Cytochrome P450 3A4 (Homo sapiens) (UniProt P08684). Briefly: qHTS Assay for Activators of Cytochrome P450 3A4 (AID 885). Note: nearly all actives have a fitted effect of over 65% in size. Note: potency is the fitted concentration of half-maximal effect. A digest of the protocol:
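Activators are scored by enhanced luminescence from CYP3A4 conversion of luciferin-PPXE (25uM, equal to KM) to luciferin, after 60 min at RT with an NADPH-regenerating system.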

The nature of assay [17]: qHTS Assay for Identification of Small Molecule Antagonists for NFkB Signaling Pathway (AID 895; active = well fitted inhibition curve with a large enough effect in the signal ratio, with a control signal flat, not every such curve was filed as active; the % refers to the signal ratio; note: % is set by controls: 0 for no effect and ±100 for the full control effect). The essentials: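 ME-180 NFkB-bla cells (beta-lactamase under NFkB response element), plated overnight, treated with compound then 10 pM TNF alpha (about EC50) for 5 hrs at 37 C. LiveBLAzer FRET read at 460/530 nm emission, 405 nm excitation.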
The nature of assay [18]: qHTS Assay for Identification of Small Molecule Agonists for Thrombopoietin (TPO) Signaling Pathway (AID 917). Note: % is set by controls: 0 for no effect and ±100 for the full control effect. A digest of the protocol: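 Luciferase reporter (Glycoprotein IIb promoter) in IL-3-deprived Ba/F3 cells carrying human TPO receptor; compounds co-added with 26 pM TPO, incubated 24 h, 37 C. Steadylite luminescence measured after 10 min.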
The target in assay [19] is Cytochrome P450 2C19 (Homo sapiens) (UniProt P33261). Briefly: qHTS Assay for Inhibitors and Substrates of Cytochrome P450 2C19 (AID 899). Note: % is set by controls: 0 for no effect and ±100 for the full control effect; nearly all actives have a fitted effect of over 60% in size. A digest of the protocol: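 Luminescent read-out of luciferin formed from Luciferin-H EGE (10uM, equal to KM). Enzyme 5nM in 50mM KPO4; compound added, 10 min at 37C, then NADPH regenerating system for 60 min at 37C. Full inhibition defined by 57uM ketoconazole.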

Assay [20] has as its target Muscarinic acetylcholine receptor M1 (Rattus norvegicus) (UniProt P08482). Briefly: qHTS Assay for Antagonists of Acetylcholine Muscarinic M1 Receptor: Kinetic Measurement of Intracellular Calcium Response (AID 943).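 Note: Fluo-4 calcium signal as peak divided by basal fluorescence over 4 min; nearly all actives have a fitted effect of over 75% in size.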 The essentials: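 Antagonism is measured as inhibition of the carbachol-evoked calcium rise in CHO cells transfected with rat M1. Cells are dye-loaded, exposed to compound for 10 min, then stimulated with 100 nM carbachol (EC80).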

Values without a mark were called inactive. Results filed as inconclusive are left out. The source made the active and inactive calls. Unless noted, calls come from the whole dose curve; as a rule, active = well fitted curve in the direction sought with a large enough effect; inconclusive = small, poorly fitted or top-dose-only effect, or another doubt; inactive = no such curve, though single readings can be large; an effect the other way counts as inactive or inconclusive. Bounds are passed on as bounds.

Sequence of Cytochrome P450 1A2 (Homo sapiens) (P05177 whole entry, looked up): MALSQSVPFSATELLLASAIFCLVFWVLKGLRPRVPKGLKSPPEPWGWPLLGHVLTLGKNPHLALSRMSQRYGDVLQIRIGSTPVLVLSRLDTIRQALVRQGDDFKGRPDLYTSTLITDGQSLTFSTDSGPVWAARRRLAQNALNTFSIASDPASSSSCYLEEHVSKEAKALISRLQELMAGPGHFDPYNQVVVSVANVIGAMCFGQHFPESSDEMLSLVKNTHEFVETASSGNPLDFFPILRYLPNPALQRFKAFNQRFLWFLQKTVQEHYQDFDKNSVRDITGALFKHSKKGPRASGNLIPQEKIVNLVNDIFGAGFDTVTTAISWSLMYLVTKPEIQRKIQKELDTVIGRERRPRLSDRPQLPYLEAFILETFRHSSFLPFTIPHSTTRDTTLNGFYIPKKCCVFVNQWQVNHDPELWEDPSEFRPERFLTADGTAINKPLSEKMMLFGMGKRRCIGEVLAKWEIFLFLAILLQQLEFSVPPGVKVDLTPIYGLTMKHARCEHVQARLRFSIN
Sequence of Pyruvate kinase (Leishmania mexicana) (Q27686 2-499 E452W): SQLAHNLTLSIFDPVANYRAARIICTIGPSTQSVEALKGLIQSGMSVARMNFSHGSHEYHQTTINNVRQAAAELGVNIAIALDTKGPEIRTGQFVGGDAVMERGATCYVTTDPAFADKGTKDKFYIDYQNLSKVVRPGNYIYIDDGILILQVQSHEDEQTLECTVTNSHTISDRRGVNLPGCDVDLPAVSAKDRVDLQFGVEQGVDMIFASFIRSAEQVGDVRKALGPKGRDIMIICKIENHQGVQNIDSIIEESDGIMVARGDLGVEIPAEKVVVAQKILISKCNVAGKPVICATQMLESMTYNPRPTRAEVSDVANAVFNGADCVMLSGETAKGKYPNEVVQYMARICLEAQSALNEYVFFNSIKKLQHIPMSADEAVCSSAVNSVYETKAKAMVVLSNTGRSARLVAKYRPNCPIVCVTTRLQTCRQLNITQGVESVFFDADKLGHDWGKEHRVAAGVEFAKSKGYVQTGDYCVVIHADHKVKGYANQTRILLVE
Sequence of Pyruvate kinase PKM (Homo sapiens) (P14618 whole entry, looked up): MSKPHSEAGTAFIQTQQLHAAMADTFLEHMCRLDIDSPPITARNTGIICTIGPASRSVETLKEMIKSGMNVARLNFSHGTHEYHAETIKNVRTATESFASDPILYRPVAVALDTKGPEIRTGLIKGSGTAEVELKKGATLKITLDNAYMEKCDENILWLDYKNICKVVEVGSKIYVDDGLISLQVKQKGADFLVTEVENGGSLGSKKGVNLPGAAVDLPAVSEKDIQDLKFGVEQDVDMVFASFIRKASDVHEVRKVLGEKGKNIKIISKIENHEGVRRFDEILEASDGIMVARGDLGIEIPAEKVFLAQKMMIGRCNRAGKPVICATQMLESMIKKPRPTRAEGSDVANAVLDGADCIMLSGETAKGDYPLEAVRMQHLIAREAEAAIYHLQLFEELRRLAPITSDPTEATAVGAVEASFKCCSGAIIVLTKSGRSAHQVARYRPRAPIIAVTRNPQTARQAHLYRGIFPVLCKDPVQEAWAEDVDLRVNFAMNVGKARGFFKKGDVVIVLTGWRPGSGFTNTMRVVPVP
Sequence of 3',5'-cyclic-AMP phosphodiesterase 4B (Homo sapiens) (Q07343 whole entry, looked up): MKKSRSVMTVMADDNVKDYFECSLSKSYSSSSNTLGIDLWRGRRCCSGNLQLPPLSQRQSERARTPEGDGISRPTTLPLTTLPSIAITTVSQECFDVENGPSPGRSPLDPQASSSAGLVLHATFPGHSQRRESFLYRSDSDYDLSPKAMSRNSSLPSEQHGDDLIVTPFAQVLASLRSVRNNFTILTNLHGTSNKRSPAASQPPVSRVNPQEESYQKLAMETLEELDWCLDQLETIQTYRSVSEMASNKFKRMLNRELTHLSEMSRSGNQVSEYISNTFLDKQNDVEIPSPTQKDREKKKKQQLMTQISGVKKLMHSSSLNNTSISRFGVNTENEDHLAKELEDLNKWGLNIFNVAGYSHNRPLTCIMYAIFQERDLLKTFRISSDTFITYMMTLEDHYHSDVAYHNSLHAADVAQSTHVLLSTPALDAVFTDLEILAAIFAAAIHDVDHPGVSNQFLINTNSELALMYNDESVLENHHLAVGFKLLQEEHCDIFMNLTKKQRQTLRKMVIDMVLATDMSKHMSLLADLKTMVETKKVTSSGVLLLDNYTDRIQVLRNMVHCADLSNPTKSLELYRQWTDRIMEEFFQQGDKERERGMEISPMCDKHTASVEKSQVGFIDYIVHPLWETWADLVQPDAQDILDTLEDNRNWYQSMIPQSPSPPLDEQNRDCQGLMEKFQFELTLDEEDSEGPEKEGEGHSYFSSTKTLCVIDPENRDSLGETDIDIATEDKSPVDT
Sequence of Alpha-galactosidase A (Homo sapiens) (P06280 whole entry, looked up): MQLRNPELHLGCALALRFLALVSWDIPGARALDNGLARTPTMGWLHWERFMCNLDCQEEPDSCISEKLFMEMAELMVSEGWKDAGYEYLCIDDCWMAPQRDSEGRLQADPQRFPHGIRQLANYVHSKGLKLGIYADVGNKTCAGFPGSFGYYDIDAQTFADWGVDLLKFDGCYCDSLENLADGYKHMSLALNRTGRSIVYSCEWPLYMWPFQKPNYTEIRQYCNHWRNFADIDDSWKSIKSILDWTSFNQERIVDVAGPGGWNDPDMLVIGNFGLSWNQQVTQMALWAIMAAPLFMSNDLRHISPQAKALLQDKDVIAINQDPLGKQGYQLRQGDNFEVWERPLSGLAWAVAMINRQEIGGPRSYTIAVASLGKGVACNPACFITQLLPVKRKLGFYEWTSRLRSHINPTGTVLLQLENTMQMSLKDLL
Sequence of Cytochrome P450 3A4 (Homo sapiens) (P08684 whole entry, looked up): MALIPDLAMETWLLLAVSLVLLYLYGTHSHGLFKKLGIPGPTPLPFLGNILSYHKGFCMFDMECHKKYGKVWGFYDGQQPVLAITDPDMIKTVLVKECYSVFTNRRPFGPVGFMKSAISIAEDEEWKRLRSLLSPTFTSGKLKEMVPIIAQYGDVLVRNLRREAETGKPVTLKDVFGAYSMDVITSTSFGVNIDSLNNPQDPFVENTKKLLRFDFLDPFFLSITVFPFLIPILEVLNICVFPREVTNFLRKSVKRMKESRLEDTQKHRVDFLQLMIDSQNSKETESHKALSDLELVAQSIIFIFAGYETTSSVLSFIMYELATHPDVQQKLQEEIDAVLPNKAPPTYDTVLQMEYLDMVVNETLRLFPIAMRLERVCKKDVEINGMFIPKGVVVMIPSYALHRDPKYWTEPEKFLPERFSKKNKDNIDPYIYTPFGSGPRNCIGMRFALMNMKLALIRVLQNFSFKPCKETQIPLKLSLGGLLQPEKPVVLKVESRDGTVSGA

For `CN1CCc2cc(Cl)c(O)cc2[C@H](c2ccccc2)C1`, the activity change, negative = inhibition in [1] was 15.7% [at 38 µM]; in [3], -3.81% [at 38 µM]. Moreover, the Potency was 31.6 µM (active) in assay [2], over 46 µM in assay [5], over 46 µM in [6] and 0.631 µM (active) in assay [10]. The activity, negative = inhibition in assay [4] is 19.6% [at 38 µM]. In addition, the Potency entry in assay [7], in [8], in assay [11] and in [15] was “inactive” each time. The compound was called inactive in assay [9], in [12], in assay [13] and in [14].

Turning to `COc1cc2c(cc1OC)[C@H](c1ccccc1)CN(C)CC2`, the activity change, negative = inhibition was -2.12% [at 38 µM] in [1] and -8.45% [at 38 µM] in [3]. The Potency entry in assay [2], in [7], in [8], in assay [17], in assay [11] and in assay [15] was “inactive” throughout. Besides, in [4], the activity, negative = inhibition is 0.584% [at 38 µM]. Further, the Potency in assay [5] was over 46 µM; in assay [6], over 46 µM; in [16], 12.6 µM (active). In addition, the compound was called inactive in [9], in [18], in assay [12], in assay [13] and in [14].

With `Cc1cccc(C)c1OC[C@@H](N)C(C)C`, the activity change, negative = inhibition is 9.48% [at 38 µM] in assay [1] and 4.41% [at 38 µM] in assay [3]. Also, the figures for the Potency in assay [2], in assay [5] and in [6] were 12.6 µM (active), over 46 µM and over 46 µM, respectively. Also, in assay [4], the activity, negative = inhibition was 4.92% [at 38 µM]. The Potency entry in assay [7], in assay [8], in assay [16], in [11] and in assay [15] was “inactive” throughout. The compound was classed as inactive in [9], in assay [12], in [13] and in [14].

For `N[C@H](CCCC(=O)O)C(=O)O`, the activity change, negative = inhibition is 3.41% [at 38 µM] in assay [1] and 7.48% [at 38 µM] in [3]. In addition, the Potency result in [2], in [7], in assay [8], in [19], in [20] and in assay [11] was “inactive” throughout. Moreover, the Potency entry in assay [15] was “inactive”. For the same compound, the activity, negative = inhibition in assay [4] was -3.61% [at 38 µM]. Moreover, the Potency in [5] and in assay [6] was over 46 µM each time. Further, the compound was classed as inactive in assay [9], in [18], in assay [12] and in [14].

Turning to `CCN1/C(=C\C(C)=O)Sc2ccc(OC)cc21`, the activity change, negative = inhibition is -18.4% [at 38 µM] in assay [1] and 10.3% [at 38 µM] in [3]. Moreover, the Potency was 0.631 µM (active) in assay [2], over 46 µM in assay [5] and over 46 µM in assay [6]. For the same compound, the activity, negative = inhibition in assay [4] was 2.84% [at 38 µM]. The Potency entry in assay [7], in assay [8], in assay [10] and in assay [19] was “inactive” in each case.
